The full list was thinned out, with hits kept by preference.
Pf Dd2 growth = blocks in vitro growth of P. falciparum Dd2; AID 1347417; Potency, µM (series often up to 28.9 µM), for the others: at the highest dose activity, negative = inhibition, actives largely listed as inhibitors; P. falciparum Dd2 growth, SYBR Green, 72 h; 120,000 tested, 4.3% active; active means well fitted inhibition curve with a large enough effect;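 further: plate controls were DMSO vehicle for no effect and reference drug for full effect; nearly all actives have a fitted effect of over 65% in size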
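Readout: SYBR Green fluorescence, 485 nm excitation, 535 nm emission, after ~16 h lysis at 37C. Before that, Dd2-infected red cells (2.5% hematocrit) grew 72 h with compound, 29 uM top final concentration.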
* = called active by the depositor; i = inactive; [ ] = remark or other dose. Potency means the concentration at half of the fitted maximal effect.

SMILES	Pf Dd2 growth
O=C(Nc1ccc2cn[nH]c2c1)c1ccc2c(c1)OCCN(c1ccccc1)C2	11µM*
CCN(CC)C(=O)N1CCCC1c1noc(COc2ccc(F)cc2)n1 (stereo not drawn)	-22%
Cc1ccc(NC(=O)N2CCC(Oc3ncccc3C(=O)N(C)C)C2)cc1 (stereo not drawn)	-14%
COc1ccccc1Nc1ncc2c(n1)CN(C(=O)c1cccc(O)c1)CCN2	-4%[44.1 µM]
CCn1nccc1C(=O)N1CCC(Oc2ccccc2)C1 (stereo not drawn)	i
Cn1ncc(N2CCC(C(=O)Nc3ccccc3CCc3ccccn3)C2)cc1=O (stereo not drawn)	-16%
Cc1cccc([C@H]2C[C@@H](O)[C@@H](O)[C@@H]2NS(C)(=O)=O)c1	6%[44.1 µM]
CCOc1ccccc1NC(=O)CN1C(=O)C(=O)c2ccccc21	158%[5.79 µM]
COc1ccc(CN2CCCn3nc(C)c(-c4ccccc4Oc4ccccc4)c32)cc1O	1.3µM*
Cc1cc(C(=O)NCC2CC2)c2c(C3CCNC3)noc2n1 (stereo not drawn)	13%
COCCN1CC(CNc2nc(CCN)nc3sc(C)c(C)c23)CC1=O (stereo not drawn)	-1%
COCCNC(=O)c1ccc2c(c1)N(C)C(CC(=O)Nc1ccc[nH]c1=O)CO2 (stereo not drawn)	-8%
Cc1ccc(C2Cn3nnc(-c4nc(-c5cccnc5)no4)c3CO2)c(C)c1 (stereo not drawn)	-15%
CC(C)c1noc(CC2CCN(C(=O)c3ccc(C(C)(C)C)cc3)CC2)n1	7.9µM*
Cc1ccc(NC(=O)Cn2c(-c3ccccc3)nc(C)cc2=O)c(C)c1	i
COc1cc2c(cc1OC)CN(C(=O)C[C@@H]1CCNC[C@@H]1Cc1cc(CN3CCCCC3)on1)CC2	-16%
CCOc1cc(=O)n2c(c1C(=O)Nc1cc(Cl)c(OC)cc1OC)CCCC2	-24%
Cc1cn2nc(C(=O)NCc3ccccc3C)cc2c(=O)[nH]1	25%
O=C(NCc1ccnc2[nH]ccc12)c1ccc2c(c1)OCO2	3%[44.1 µM]
Cc1ccc(CN2CCCCC23Cc2ccccc2CNC3=O)cc1C (stereo not drawn)	7.9µM*
CCNc1ncc(C(=O)N[C@H](c2cccs2)C2CC(O)C2)cn1 (stereo partly drawn)	-25%
COc1nnc(-c2ccc(N3CCCCC3)c(NC(=O)c3ccc(C)cc3)c2)c2ccccc12	-8%
CCc1ccc(CN2CCC(CNC(=O)c3occc3C)CC2)nc1	-22%
CCOC(=O)c1c(Nc2ccc(F)cc2)nnc(-c2ccccc2)c1-c1ccccc1	-29%
O=C(c1ccc(Cn2cnnn2)cc1)N1CCC2(CC1)[C@H](O)C[C@@H]2OCCO	-15%
SMILES	Pf Dd2 growth
CCc1nc2c(c(-c3ccc(Cl)cc3)n1)CCN(Cc1cc(C)on1)CC2	i
O=C1COc2ccc(-c3ccncc3)nc2CN1Cc1ccc(C(F)(F)F)cc1	-33%[44.1 µM]
CC1(C)[C@H](Cc2cc(-c3ccc(F)cc3)on2)C[C@@H]1NCc1cccnc1	7.9µM*
CC(C)CC(=O)Nc1c(C(=O)N2CCN(c3ccccc3F)CC2)oc2ccccc12	7.1µM*
Cn1nccc1CN1CCn2c(nn(-c3ccc(C(F)(F)F)cc3)c2=O)C1	-21%
COc1ccc(-c2cc3ncc(C(=O)c4cc([N+](=O)[O-])ccc4O)cn3n2)cc1	-4%
CC1=C[C@@H](CNC(=O)C2CC2)[C@H](C(C)C)C[C@H]1Cc1nnc(-c2ccccc2F)o1	16µM*
Cc1ccc(C(=O)NCc2nnc3ccc(-c4ccc(C)c(C)c4)nn23)s1	-10%
COc1cc(OC)cc(OCC2CN(Cc3cccc(C(F)(F)F)c3)C(=O)c3c(ccnc3-c3ccc(OCC(=O)O)cc3)O2)c1 (stereo not drawn)	-8%
COc1ccccc1NC(=O)C1=C(C)Nc2c(C(=O)Nc3ccc(F)cc3)cnn2C1c1ccc(Cl)cc1 (stereo not drawn)	8.9µM*
O=C1NCCOCCN(C(=O)Cc2cccc(F)c2)[C@H]2CCC[C@@H]12	40%
COc1cc2c(C(=O)N3CCN(c4ccc(F)cc4)CC3)cn(CC(C)C)c(=O)c2cc1OC	10µM*
O=C(CN1C(=O)COc2ccc(C(=O)COc3ccc(F)cc3)cc21)NCCc1ccccc1	i
Cc1ccc(CN2COc3ccc4c(C)cc(=O)oc4c3C2)cc1	4µM*
COc1ccc(-c2nc(C3CC3)nc3c2CCN(CC2CCCCC2)CC3)cc1	i
CCOC(=O)C1CCN(C(=O)c2cc(-c3ccncc3)cn2Cc2ccccc2C)CC1	6.3µM*
CCc1cccc(C)c1NC(=O)CCS(=O)(=O)c1cc(Br)cc2c1N(C(=O)C1CC1)CC2	-19%
Cc1ccccc1OCC1CN(Cc2c[nH]c3ccccc23)C(=O)c2c(ccnc2-c2ccc(OCC(=O)O)cc2)O1 (stereo not drawn)	-14%
Cc1ccc(NC(=O)c2cc(S(=O)(=O)N3CCCC3)c[nH]2)c(C)c1	i
Cc1ccccc1C(=O)N1CCc2nc(C3CC3)nc(-c3ccc(O)cc3)c2CC1	8.9µM*
Cc1ccc(C(=O)c2cn(Cc3ccccc3)c3cc4c(cc3c2=O)OCCO4)cc1	i

Source: PubChem BioAssay (National Center for Advancing Translational Sciences (NCATS))
